Screening results: PubChem, Buhrlage Lab, Dana-Farber Cancer Institute and Novartis Institutes for BioMedical Research (Cambridge, Mass)
USP30 block: blocks human USP30 ubiquitin-rhodamine cleavage | Q70CQ3 | purified USP30, Ub-rhodamine cleavage fluorescence | inhibition, % at 25 µM | 47,000 compounds, 5.3% hits | AID 1645860
USP28 inh: human USP28 deubiquitinase inhibition. Q96RU2. purified USP28, Ub-rhodamine cleavage fluorescence, 30 min. inhibition, % at 25 µM. 47,000 compounds, 3% hits. AID 1645857
USP17 inh: blocks human USP17 ubiquitin-rhodamine cleavage; purified USP17, Ub-rhodamine cleavage fluorescence, 3 h; inhibition, % at 50 µM; 47,000 compounds, 6.5% hits; AID 1645855
OTUD3 inh: human OTUD3 deubiquitinase inhibition. inhibition, % at 25 µM. purified OTUD3, Ub-rhodamine fluorescence, 2 h. 47,000 compounds, 0.7% hits. AID 1645858
Of the large screens only hits and unclear results are named; the others gave an inactive call. In the library only some 11% were active in any assay of this set; here they are far more common. No stated cut-off is given here; in the data, active means inhibition above about 30%; inactive means the rest.

Cc1ccc(Cl)cc1N1CCN(C(=O)CN2Cc3ccccc3C2=O)CC1	USP28 inh 47
O=C(c1cc(C2CC2)[nH]n1)N1CCC(Cc2ccccc2)CC1	USP30 block 32.5
O=C(Cc1ccc(F)cc1)N1CCC(Cc2nc(-c3cnccn3)no2)CC1	none
COc1ccc(Cl)cc1-n1nnc(C(=O)N2CCc3ccccc3C2)c1C	USP30 block 83, USP28 inh 33 (no result: USP17 inh)
COc1ccc(Cn2c3c(c(=O)[nH]c2=O)CN(CCc2ccccc2)CN3)cc1	none
O=C(Nc1cccnc1)NC1CCCCC1	none
Cc1csc2ncc(C(=O)N3CCN(c4ccccc4F)CC3)c(=O)n12	OTUD3 inh 38
CC1CCCN(c2ncc(S(C)(=O)=O)c(C3CCN(C(=O)c4cnccn4)CC3)n2)C1 (centres undefined)	none
COc1cccc(Cn2nc3n(C(C)C)c(=O)c4ccc(C(=O)NC(C)C)cc4n3c2=O)c1	none
Cc1cccc(NC(=O)CNc2nc(Nc3ccccc3)nc(Nc3ccccc3)n2)c1	USP30 block 32.0 (no result: USP17 inh)
COc1ccc(Cl)cc1NC(=O)C1[C@@H]2C(=O)N(Cc3ccc4c(c3)OCO4)C(=O)[C@@H]2[C@H]2c3ccccc3C=CN12 (some centres undefined)	USP28 inh 45.2
O=C(Nc1ccc2c(c1)OCCO2)c1cc(CN2CCCC2)on1	USP28 inh 63
CCOc1ccc(CCNC(=O)c2ccc3c(SCC(=O)O)c4c(nc3c2)CCC4)cc1OCC	USP28 inh 42, USP17 inh 34
COc1ccc(OC)c(C2CC(=O)Nc3n[nH]c(-c4ccccc4)c32)c1 (centres undefined)	USP30 block 36.0, USP17 inh 72.0
CCCC(=O)c1c[nH]c(C(=O)NCc2ccc(F)cc2)c1	USP28 inh 35, USP17 inh 69
COc1ccc2[nH]c3c(N4CCN(C)CC4)ncnc3c2c1	none
COc1ccc(-c2nc(-c3ccc(=O)[nH]c3)no2)c(C)c1	none
O=C(c1cccc(S(=O)(=O)N2CCOCC2)c1)N1CCN(c2ccccc2F)CC1	none
O=C(Nc1ccc2c(c1)OCO2)c1[nH]nc2c1CCc1ccccc1-2	USP28 inh 43.3, USP17 inh 65.6
COc1ccc(Cl)cc1NC(=O)C1C2C(=O)N(c3ccc4c(c3)OCO4)C(=O)C2C2c3ccccc3C=CN12 (centres undefined)	none
O=C1CCS(=O)(=O)c2ccc(F)cc21	none
CC(C)Oc1ccc(S(=O)(=O)N2CCOCC2)cc1NCC(=O)Nc1ccc(C(C)(C)C)cc1	USP30 block 33
Cc1sc(NC(=O)CNc2ccccc2)nc1-c1ccc2c(c1)CCN2C(=O)C1CCCCC1	USP17 inh 47
CCCn1c(=O)n(CC(=O)c2ccc(Cl)cc2)c2c(C(N)=O)nc(-c3ccco3)nc21	USP17 inh 38
CCOC(=O)N1CCN(S(=O)(=O)c2ccc(F)c(C(=O)Nc3ccccc3Cl)c2)CC1	USP30 block 36
CCOc1ccccc1N(C)C(=O)c1cc(S(=O)(=O)NC2CCCCC2)ccc1F	none
COc1cccc(C(=O)NCCSc2ccc(Cl)cc2)c1	USP28 inh 44, USP17 inh 35
Cc1nc(N[C@@H](Cc2ccccc2)C(=O)O)c2oc3ccccc3c2n1	none
O=C(COc1ccc(Cl)cc1)Nc1noc(-c2cccs2)n1	USP30 block 44, USP28 inh 31, USP17 inh 48
CC1(C)Cc2nc3sc4c(NCCOCCO)ncnc4c3cc2CO1	none
O=C(NCc1ccncc1)c1nc2c(o1)CN(C(=O)c1cccnc1)C2	none
Cc1ccccc1NC(=O)c1cnc2c(-c3ccccc3)c(C)nn2c1C	none (no result: USP30 block, USP28 inh)
Cc1oc2ccc(NS(=O)(=O)c3ccc(F)cc3)cc2c1C(=O)OCc1ccccc1	USP28 inh 60
CCOc1ccc(Nc2cc(C(=O)NCCC3=CCCCC3)c3ccccc3n2)cc1	USP30 block 32, USP17 inh 44
CCC(NS(=O)(=O)c1ccc(S(=O)(=O)N2CCOCC2)cc1)C12CC3CC(CC(C3)C1)C2 (centres undefined)	USP30 block 33
COCCn1c(C(=O)Nc2ccc(Cl)cc2)cc2c(=O)n(C)c(=O)n(C)c21	none
COC1/C=C/OC2(C)Oc3c(C)c(O)c4c(c3C2=O)C(=O)C=C(NC(=O)/C(C)=C\C=C\C(C)C(O)C(C)C(O)C(C)C(OC(C)=O)C1C)C4=O (centres undefined)	USP17 inh 64
O=C(c1cc(C2CC2)[nH]n1)N1CCC(C2Nc3ccccc3S(=O)(=O)N2)CC1 (centres undefined)	none
COc1ccc(NC(C)=O)cc1S(=O)(=O)N(CC(=O)Nc1ccc(C)cc1)CC(=O)Nc1ccc(C)cc1	USP17 inh 34
COc1cccc(CNCc2nc(NCc3cccc(OC)c3)c3c(C)c(C)sc3n2)c1	USP30 block 42, USP28 inh 37
